The whole screen tested about 5,500 compounds, of which about 2,000 (36%) were called active. About 18% were inconclusive and are not listed. Rule as the data show it: active = normalized growth mostly below about 0.91 (no sharp cut-off); inconclusive = no clear call, values can overlap the other calls; inactive = mostly above about 0.92. Some of the results follow.
Experiment: chemical genetic growth profiling, strain panel (AID 1159580);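 also: tested at 20 µM; growth read once vehicle control cultures reached saturation at 30 °C; 1 = growth at the plate median or of vehicle wells; lower values mean less growth of the strain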
Conditions: S. cerevisiae deletion strains, growth OD

Measured: normalized growth

CCCC[C@@H](CC)COC(=O)c1ccccc1O
inactive: locus YHR030C, strain SLT2, active compounds read low 0.979 | locus YHR079C, strain IRE1, active compounds read low 0.99 | locus YJL095W, strain BCK1, active compounds read low 1.02 | locus YJR066W, strain TOR1, active compounds read low 0.938 | locus YLR113W, strain HOG1, active compounds read low 0.974 | locus YNL183C, strain NPR1, active compounds read low 0.958 | locus YOR231W, strain MKK1, active compounds read low 0.984 | locus YPL256C, strain CLN2, active compounds read low 0.994
